Assay results: PubChem BioAssay (EPA / NIEHS)
Inconclusive results are not listed. The source made the active and inactive calls. The calls were made as follows: active = hit-call score of the fitted dose curve at least 0.9, where 1 is the maximum; inconclusive = response in the unintended direction; inactive = score below 0.9.

Target: rat Adrenergic, Alpha 1A Receptor (Adra1A), Adra1a (gene 29412) (UniProt P43140)
Assay: NVS_GPCR_rAdra1A: NovaScreen (NVS) G Protein-Coupled Receptor Assay for rat Adrenergic, Alpha 1A Receptor (Adra1A) (AID 2283296)
Method in brief: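 Filter radiodetection after 1 h competitive binding on CEC-pretreated rat cortical membranes. Duplicate single-point screening at 25 uM; active chemicals retested across concentration series.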

Sequence of rat Adrenergic, Alpha 1A Receptor (Adra1A), Adra1a (gene 29412) (P43140 whole entry, looked up): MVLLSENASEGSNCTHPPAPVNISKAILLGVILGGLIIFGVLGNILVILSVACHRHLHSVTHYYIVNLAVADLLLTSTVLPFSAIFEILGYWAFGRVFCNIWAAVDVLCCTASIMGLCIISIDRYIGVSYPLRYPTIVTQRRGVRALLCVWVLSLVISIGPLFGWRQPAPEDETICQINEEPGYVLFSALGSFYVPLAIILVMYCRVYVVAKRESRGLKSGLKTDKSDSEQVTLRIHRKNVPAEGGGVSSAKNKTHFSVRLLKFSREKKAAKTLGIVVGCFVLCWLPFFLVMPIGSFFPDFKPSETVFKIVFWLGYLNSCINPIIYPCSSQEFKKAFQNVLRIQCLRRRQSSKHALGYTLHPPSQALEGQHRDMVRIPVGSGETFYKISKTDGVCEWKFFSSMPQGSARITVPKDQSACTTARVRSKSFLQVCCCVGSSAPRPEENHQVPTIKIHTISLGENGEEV

AC50, active:
NC(=Nc1ccccc1)Nc1ccccc1 8.43 µM, COc1ccc(OC(F)(F)F)cc1CN[C@H]1CCCN[C@H]1c1ccccc1 25 µM, CN(C)C(=O)NC1(c2ccccc2)CCN(CC[C@@]2(c3ccc(F)c(F)c3)CN(C(=O)c3ccccc3)CCO2)CC1 8.08 µM, CSc1ccc(Oc2ccc(S(N)(=O)=O)cc2CN(C)C)cc1C 6.58 µM, O=C(N[C@@H](c1ccccc1)[C@@H]1CCCCN1)c1cccc(C(F)(F)F)c1Cl 16.7 µM, CCN(CC)CCOc1ccc(C(=C(Cl)c2ccccc2)c2ccccc2)cc1 21 µM, CCc1nc(N)nc(N)c1-c1ccc(Cl)cc1 2.37 µM

outcome, inactive:
Cc1ccc(C(C)(C)C)c(O)c1, Cc1cc(SC2=C(O)C[C@@](CCc3ccc(N)cc3)(C(C)C)OC2=O)c(C(C)(C)C)cc1CO, CN(C)C(=O)NC1(c2ccccc2)CCN(CCC[C@]2(c3ccc(Cl)c(Cl)c3)CCCN(C(=O)c3ccccc3)C2)CC1

System: rat Adrenergic, Alpha 1B Receptor (Adra1B), gene 24173
Assay: NVS_GPCR_rAdra1B: NovaScreen (NVS) G Protein-Coupled Receptor Assay for rat Adrenergic, Alpha 1B Receptor (Adra1B) (AID 2283297)
Method in brief: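 Filter-binding radioligand competition on membranes from rat liver, read after 1 h by scintillation counting. Single-concentration duplicate screen at 25 uM, followed by concentration-response on actives, normalised to DMSO.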

outcome, inactive:
O=Cc1ccccc1C=O, Cn1cnc2c1c(=O)[nH]c(=O)n2C, CC(C)NCC(O)c1ccc(O)c(O)c1 (centres undefined), CN(C)CCCN(C)CCCN(C)C

AC50, active:
CCCCCCCCCCCCCCOS(=O)(=O)O 20.9 µM, COC(=O)[C@H]1[C@H]2C[C@@H]3c4[nH]c5cc(OC)ccc5c4CCN3C[C@H]2C[C@@H](OC(=O)c2cc(OC)c(OC)c(OC)c2)[C@@H]1OC 21.1 µM, COc1ccc(OC(F)(F)F)cc1CN[C@H]1CCCN[C@H]1c1ccccc1 14.8 µM, CSc1ccc(Oc2ccc(S(N)(=O)=O)cc2CN(C)C)cc1C 0.875 µM, CN(C)CCCN1c2ccccc2Sc2ccc(Cl)cc21 0.0108 µM, CCN(CC)CCOc1ccc(C(=C(Cl)c2ccccc2)c2ccccc2)cc1 21 µM, CCc1nc(N)nc(N)c1-c1ccc(Cl)cc1 4.4 µM

Target: rat Adrenergic Receptor, Beta (Adrb), Non-selective Binding, Adrb1 (gene 24925) (UniProt P18090)
Assay: NVS_GPCR_rAdrb_NonSelective: NovaScreen (NVS) G Protein-Coupled Receptor Assay for rat Adrenergic Receptor, Beta (Adrb), Non-selective Binding (AID 2283298)
Method in brief: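 Rat cortical membranes incubated 1 h with beta-adrenergic radioligand and test chemical; bound ligand measured by filtration and scintillation counting. Screen at 25 uM duplicate, then concentration series with 50 uM maximum; loss of signal versus DMSO.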

Sequence of rat Adrenergic Receptor, Beta (Adrb), Non-selective Binding, Adrb1 (gene 24925) (P18090 whole entry, looked up): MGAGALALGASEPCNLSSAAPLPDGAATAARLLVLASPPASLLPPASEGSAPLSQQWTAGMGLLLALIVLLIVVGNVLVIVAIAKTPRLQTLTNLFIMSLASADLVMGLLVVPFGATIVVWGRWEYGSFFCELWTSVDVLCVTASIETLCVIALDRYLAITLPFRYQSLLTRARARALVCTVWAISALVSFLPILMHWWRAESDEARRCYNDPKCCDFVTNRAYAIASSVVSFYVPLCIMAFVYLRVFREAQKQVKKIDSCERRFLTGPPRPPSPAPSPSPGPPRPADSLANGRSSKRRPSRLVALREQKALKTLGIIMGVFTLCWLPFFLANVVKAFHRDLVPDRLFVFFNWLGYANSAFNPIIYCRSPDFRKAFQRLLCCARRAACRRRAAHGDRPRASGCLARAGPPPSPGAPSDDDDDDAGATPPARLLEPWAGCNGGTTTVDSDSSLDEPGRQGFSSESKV

AC50, active:
C/C=C/c1ccc(OC)cc1 0.28 µM, CSc1ccc(Oc2ccc(S(N)(=O)=O)cc2CN(C)C)cc1C 25 µM

outcome, inactive:
CCCCCCCCCC[N+](C)(C)[O-]
